# Results published in PMC7862700, “An all-to-all approach to the identification of sequence-specific readers for epigenetic DNA modifications on cytosine”.
# How the values were obtained:
# Experiment in all cases: DAPPL (digital affinity profiling via proximity ligation, sequencing); 10 mM Tris-HCl pH 7.5, 50 mM NaCl, 1 mM DTT, 4% glycerol, room temperature, 30 min; GST-TFs on glutathione beads, 16-mer random dsDNA library, 0.1% formaldehyde crosslink after washing; high values mean tight binding
# FEV = molecular target: T1, FEV (Homo sapiens, UniProt Q99581 1-238); conditions: protein: recombinant; tags: N-terminal GST; dsDNA, one strand shown
# T1 sequence: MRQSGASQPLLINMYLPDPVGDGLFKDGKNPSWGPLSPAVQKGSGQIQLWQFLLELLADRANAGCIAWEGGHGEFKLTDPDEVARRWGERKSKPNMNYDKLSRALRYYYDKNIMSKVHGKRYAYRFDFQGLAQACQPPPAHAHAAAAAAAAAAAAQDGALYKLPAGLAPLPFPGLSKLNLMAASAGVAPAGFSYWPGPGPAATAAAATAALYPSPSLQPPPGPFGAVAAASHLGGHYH
# Outline: (§1)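 Pools of DNA-barcoded human transcription factors, expressed in yeast as GST fusions on glutathione beads and combined with a tag-only sample, were incubated with 200 nmole of a 16-mer random double-stranded DNA library. Incubation took 30 min at room temperature in Tris/NaCl/DTT/glycerol buffer and was followed by washing, 0.1% formaldehyde crosslinking, proximity ligation (BsaI/T4 ligase, 1 h, 37 °C), PCR amplification and sequencing on an Illumina NextSeq500. Binding signal is the ratio of a hexamer's read frequency for a factor to its frequency for the tag-only sample.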
# ETV5 = ETV5 (Homo sapiens, UniProt P41161 1-510); conditions: protein: recombinant; tags: N-terminal GST; dsDNA, one strand shown
# Chain of ETV5 (P41161 whole entry): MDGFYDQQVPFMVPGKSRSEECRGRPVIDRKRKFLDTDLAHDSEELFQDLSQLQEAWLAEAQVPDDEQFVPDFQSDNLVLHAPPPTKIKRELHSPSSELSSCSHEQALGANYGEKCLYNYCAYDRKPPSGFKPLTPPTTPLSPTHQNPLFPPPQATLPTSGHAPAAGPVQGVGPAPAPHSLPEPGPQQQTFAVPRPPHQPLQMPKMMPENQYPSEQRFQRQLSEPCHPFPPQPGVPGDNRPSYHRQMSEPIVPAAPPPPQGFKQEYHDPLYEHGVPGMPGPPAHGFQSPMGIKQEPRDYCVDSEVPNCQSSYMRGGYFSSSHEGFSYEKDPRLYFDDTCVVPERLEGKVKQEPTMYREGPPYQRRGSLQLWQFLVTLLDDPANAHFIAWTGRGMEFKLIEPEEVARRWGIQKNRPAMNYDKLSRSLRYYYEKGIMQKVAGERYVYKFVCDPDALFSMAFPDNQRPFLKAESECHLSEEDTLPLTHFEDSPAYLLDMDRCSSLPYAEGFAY
# Outline: as §1
# HSF1 = HSF1 (Homo sapiens, UniProt Q00613 1-529); conditions: protein: recombinant; tags: N-terminal GST; chain copies: 3; dsDNA, one strand shown
# Chain of HSF1 (Q00613 whole entry): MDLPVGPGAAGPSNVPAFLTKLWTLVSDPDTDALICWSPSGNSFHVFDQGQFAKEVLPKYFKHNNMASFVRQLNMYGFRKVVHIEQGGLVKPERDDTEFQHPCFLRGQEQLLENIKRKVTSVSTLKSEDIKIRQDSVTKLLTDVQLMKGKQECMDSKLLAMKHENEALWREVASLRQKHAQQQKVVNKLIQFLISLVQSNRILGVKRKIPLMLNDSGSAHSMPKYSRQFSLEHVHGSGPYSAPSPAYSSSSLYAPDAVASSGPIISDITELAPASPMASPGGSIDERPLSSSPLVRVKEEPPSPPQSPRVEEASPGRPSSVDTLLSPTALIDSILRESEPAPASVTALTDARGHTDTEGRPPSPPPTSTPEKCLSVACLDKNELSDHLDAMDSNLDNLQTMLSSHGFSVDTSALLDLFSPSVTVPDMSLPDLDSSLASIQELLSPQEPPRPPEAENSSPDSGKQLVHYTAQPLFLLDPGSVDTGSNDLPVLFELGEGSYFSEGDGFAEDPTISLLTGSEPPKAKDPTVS
# Outline: as §1
# SPIC = molecular target: T2, SPIC (Homo sapiens, UniProt Q8N5J4 1-248); conditions: protein: recombinant; tags: N-terminal GST; dsDNA, one strand shown
# T2 sequence: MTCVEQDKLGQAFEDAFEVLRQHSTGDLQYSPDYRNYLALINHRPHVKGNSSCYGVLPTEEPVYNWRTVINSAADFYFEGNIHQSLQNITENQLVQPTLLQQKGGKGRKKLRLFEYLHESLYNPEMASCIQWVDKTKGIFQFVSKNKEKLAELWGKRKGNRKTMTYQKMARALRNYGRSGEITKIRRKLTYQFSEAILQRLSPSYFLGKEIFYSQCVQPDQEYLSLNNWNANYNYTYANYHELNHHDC
# Outline: as §1
# ELF4 = ELF4 (Homo sapiens, UniProt Q99607 1-663); conditions: protein: recombinant; tags: N-terminal GST; dsDNA, one strand shown
# Chain of ELF4 (Q99607 whole entry): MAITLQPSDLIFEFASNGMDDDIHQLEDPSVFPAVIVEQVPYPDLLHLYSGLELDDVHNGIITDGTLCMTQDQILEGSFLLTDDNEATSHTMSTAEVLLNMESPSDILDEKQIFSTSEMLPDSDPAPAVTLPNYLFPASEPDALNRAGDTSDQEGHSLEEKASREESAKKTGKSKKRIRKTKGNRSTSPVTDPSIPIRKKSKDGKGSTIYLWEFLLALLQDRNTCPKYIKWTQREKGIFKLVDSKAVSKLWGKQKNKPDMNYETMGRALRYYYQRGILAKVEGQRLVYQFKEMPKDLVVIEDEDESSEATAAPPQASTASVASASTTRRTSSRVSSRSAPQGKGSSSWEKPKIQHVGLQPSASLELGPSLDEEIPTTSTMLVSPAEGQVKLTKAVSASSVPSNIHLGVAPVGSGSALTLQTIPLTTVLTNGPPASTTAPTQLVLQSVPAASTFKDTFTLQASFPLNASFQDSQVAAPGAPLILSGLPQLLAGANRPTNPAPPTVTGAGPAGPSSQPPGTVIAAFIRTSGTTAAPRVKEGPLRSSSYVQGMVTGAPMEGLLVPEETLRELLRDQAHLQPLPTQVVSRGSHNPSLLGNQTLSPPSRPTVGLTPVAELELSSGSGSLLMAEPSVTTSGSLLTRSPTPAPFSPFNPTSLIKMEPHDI
# Outline: as §1
# ELK4 = molecular target: T3, ELK4 (Homo sapiens, UniProt P28324-2 1-405); conditions: protein: recombinant; tags: N-terminal GST; dsDNA, one strand shown
# T3 sequence: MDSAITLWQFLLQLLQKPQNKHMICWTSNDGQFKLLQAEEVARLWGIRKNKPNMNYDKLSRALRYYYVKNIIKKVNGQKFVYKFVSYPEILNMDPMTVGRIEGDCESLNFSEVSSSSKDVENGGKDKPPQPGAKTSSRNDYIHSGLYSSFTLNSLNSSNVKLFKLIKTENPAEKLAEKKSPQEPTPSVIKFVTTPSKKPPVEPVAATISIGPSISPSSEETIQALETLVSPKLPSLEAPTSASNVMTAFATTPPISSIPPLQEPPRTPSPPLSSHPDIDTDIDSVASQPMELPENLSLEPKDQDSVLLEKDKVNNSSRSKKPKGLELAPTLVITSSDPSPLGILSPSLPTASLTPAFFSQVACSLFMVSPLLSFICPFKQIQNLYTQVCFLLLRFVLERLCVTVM
# Outline: as §1
# ETV2 = molecular target: T4, ETV2 (Homo sapiens, UniProt O00321 1-342); conditions: protein: recombinant; tags: N-terminal GST; dsDNA, one strand shown
# T4 sequence: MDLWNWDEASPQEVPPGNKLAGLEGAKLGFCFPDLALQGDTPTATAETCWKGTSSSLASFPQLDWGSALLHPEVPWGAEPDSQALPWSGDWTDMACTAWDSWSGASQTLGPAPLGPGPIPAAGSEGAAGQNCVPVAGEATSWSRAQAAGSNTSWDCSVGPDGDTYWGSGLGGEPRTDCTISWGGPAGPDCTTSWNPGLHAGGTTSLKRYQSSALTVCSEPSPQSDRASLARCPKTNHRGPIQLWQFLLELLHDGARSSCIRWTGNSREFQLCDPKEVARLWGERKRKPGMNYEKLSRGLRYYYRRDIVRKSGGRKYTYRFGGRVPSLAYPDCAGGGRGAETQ
# Outline: as §1
# ELF3 = molecular target: T5, ELF3 (Homo sapiens, UniProt P78545 1-371); conditions: protein: recombinant; tags: N-terminal GST; dsDNA, one strand shown
# T5 sequence: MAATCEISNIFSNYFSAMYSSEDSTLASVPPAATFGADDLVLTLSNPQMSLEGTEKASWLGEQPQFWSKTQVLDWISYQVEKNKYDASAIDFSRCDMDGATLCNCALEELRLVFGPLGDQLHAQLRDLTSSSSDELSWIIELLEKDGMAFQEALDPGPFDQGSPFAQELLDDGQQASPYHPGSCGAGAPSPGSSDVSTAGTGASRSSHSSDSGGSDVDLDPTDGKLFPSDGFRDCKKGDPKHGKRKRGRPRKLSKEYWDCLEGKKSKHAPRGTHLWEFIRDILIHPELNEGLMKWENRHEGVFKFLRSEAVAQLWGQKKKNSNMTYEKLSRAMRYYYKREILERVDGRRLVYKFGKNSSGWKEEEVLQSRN
# Outline: as §1
# CRX = CRX (Homo sapiens, UniProt O43186 1-299); conditions: protein: recombinant; tags: N-terminal GST; dsDNA, one strand shown
# Chain of CRX (O43186 whole entry): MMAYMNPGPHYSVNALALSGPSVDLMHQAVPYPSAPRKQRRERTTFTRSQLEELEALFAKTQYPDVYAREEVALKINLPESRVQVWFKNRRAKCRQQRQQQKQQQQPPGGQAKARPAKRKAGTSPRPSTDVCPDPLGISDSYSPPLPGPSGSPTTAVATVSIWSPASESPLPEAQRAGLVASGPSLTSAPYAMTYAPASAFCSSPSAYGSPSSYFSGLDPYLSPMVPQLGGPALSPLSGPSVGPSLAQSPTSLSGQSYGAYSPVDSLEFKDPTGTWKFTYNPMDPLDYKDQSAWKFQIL
# Outline: as §1
# ETV1 = ETV1 (Homo sapiens, UniProt P50549 1-477); conditions: protein: recombinant; tags: N-terminal GST; dsDNA, one strand shown
# Chain of ETV1 (P50549 whole entry): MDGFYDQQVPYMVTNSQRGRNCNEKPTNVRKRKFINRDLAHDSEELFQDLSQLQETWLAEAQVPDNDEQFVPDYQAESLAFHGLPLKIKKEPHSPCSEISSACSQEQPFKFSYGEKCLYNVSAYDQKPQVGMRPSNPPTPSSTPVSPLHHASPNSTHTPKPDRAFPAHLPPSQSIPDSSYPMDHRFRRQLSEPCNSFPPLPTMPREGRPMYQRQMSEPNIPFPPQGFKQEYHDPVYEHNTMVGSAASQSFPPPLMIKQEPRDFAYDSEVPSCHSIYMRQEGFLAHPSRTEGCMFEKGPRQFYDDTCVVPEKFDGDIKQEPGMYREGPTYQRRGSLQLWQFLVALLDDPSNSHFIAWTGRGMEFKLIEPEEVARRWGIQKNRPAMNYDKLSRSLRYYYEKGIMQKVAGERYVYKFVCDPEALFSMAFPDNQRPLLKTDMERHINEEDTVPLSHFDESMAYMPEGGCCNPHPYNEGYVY
# Outline: as §1
Sequence,binding signal (FEV),binding signal (ETV5),binding signal (HSF1),binding signal (SPIC),binding signal (ELF4),binding signal (ELK4),binding signal (ETV2),binding signal (ELF3),binding signal (CRX),binding signal (ETV1)
TGTTTC,"1.97 fold enrichment (6-mer frequency, TF over GST control)","1.83 fold enrichment (6-mer frequency, TF over GST control)","1.43 fold enrichment (6-mer frequency, TF over GST control)","1.49 fold enrichment (6-mer frequency, TF over GST control)","1.73 fold enrichment (6-mer frequency, TF over GST control)","1.55 fold enrichment (6-mer frequency, TF over GST control)","1.69 fold enrichment (6-mer frequency, TF over GST control)","1.68 fold enrichment (6-mer frequency, TF over GST control)","1.17 fold enrichment (6-mer frequency, TF over GST control)","1.84 fold enrichment (6-mer frequency, TF over GST control)"
GTTATT,"1.08 fold enrichment (6-mer frequency, TF over GST control)","1.26 fold enrichment (6-mer frequency, TF over GST control)","1.19 fold enrichment (6-mer frequency, TF over GST control)","1.29 fold enrichment (6-mer frequency, TF over GST control)","1.16 fold enrichment (6-mer frequency, TF over GST control)","1.17 fold enrichment (6-mer frequency, TF over GST control)","1.27 fold enrichment (6-mer frequency, TF over GST control)","1.22 fold enrichment (6-mer frequency, TF over GST control)","1.32 fold enrichment (6-mer frequency, TF over GST control)","1.12 fold enrichment (6-mer frequency, TF over GST control)"
CTCTTC,"1.73 fold enrichment (6-mer frequency, TF over GST control)","1.76 fold enrichment (6-mer frequency, TF over GST control)","1.25 fold enrichment (6-mer frequency, TF over GST control)","1.69 fold enrichment (6-mer frequency, TF over GST control)","1.68 fold enrichment (6-mer frequency, TF over GST control)","1.66 fold enrichment (6-mer frequency, TF over GST control)","1.71 fold enrichment (6-mer frequency, TF over GST control)","1.67 fold enrichment (6-mer frequency, TF over GST control)","1.21 fold enrichment (6-mer frequency, TF over GST control)","1.71 fold enrichment (6-mer frequency, TF over GST control)"
CGCCTT,"1.39 fold enrichment (6-mer frequency, TF over GST control)","1.37 fold enrichment (6-mer frequency, TF over GST control)","1.32 fold enrichment (6-mer frequency, TF over GST control)","1.47 fold enrichment (6-mer frequency, TF over GST control)","1.54 fold enrichment (6-mer frequency, TF over GST control)","1.52 fold enrichment (6-mer frequency, TF over GST control)","1.64 fold enrichment (6-mer frequency, TF over GST control)","1.26 fold enrichment (6-mer frequency, TF over GST control)","1.38 fold enrichment (6-mer frequency, TF over GST control)","1.38 fold enrichment (6-mer frequency, TF over GST control)"
CTATCT,"1.34 fold enrichment (6-mer frequency, TF over GST control)","1.22 fold enrichment (6-mer frequency, TF over GST control)","1.4 fold enrichment (6-mer frequency, TF over GST control)","1.34 fold enrichment (6-mer frequency, TF over GST control)","1.34 fold enrichment (6-mer frequency, TF over GST control)","1.15 fold enrichment (6-mer frequency, TF over GST control)","1.39 fold enrichment (6-mer frequency, TF over GST control)","1.29 fold enrichment (6-mer frequency, TF over GST control)","1.4 fold enrichment (6-mer frequency, TF over GST control)","1.24 fold enrichment (6-mer frequency, TF over GST control)"
TCGACA,"1.3 fold enrichment (6-mer frequency, TF over GST control)","1.32 fold enrichment (6-mer frequency, TF over GST control)","1.38 fold enrichment (6-mer frequency, TF over GST control)","1.28 fold enrichment (6-mer frequency, TF over GST control)","1.43 fold enrichment (6-mer frequency, TF over GST control)","1.42 fold enrichment (6-mer frequency, TF over GST control)","1.19 fold enrichment (6-mer frequency, TF over GST control)","1.23 fold enrichment (6-mer frequency, TF over GST control)","1.19 fold enrichment (6-mer frequency, TF over GST control)","1.4 fold enrichment (6-mer frequency, TF over GST control)"
CTGGCT,"1.16 fold enrichment (6-mer frequency, TF over GST control)","1.13 fold enrichment (6-mer frequency, TF over GST control)","1.27 fold enrichment (6-mer frequency, TF over GST control)","1.13 fold enrichment (6-mer frequency, TF over GST control)","1.18 fold enrichment (6-mer frequency, TF over GST control)","1.42 fold enrichment (6-mer frequency, TF over GST control)","1.5 fold enrichment (6-mer frequency, TF over GST control)","1.19 fold enrichment (6-mer frequency, TF over GST control)","1.21 fold enrichment (6-mer frequency, TF over GST control)","1.1 fold enrichment (6-mer frequency, TF over GST control)"
CTGATT,"1.05 fold enrichment (6-mer frequency, TF over GST control)","1.25 fold enrichment (6-mer frequency, TF over GST control)","1.32 fold enrichment (6-mer frequency, TF over GST control)","1.5 fold enrichment (6-mer frequency, TF over GST control)","1.22 fold enrichment (6-mer frequency, TF over GST control)","1.09 fold enrichment (6-mer frequency, TF over GST control)","1.21 fold enrichment (6-mer frequency, TF over GST control)","1.12 fold enrichment (6-mer frequency, TF over GST control)","1.51 fold enrichment (6-mer frequency, TF over GST control)","1.27 fold enrichment (6-mer frequency, TF over GST control)"
